Each structure is given as a SMILES string. Inconclusive results are not listed. The source made the active and inactive calls. The calls were made as follows: active = hit-call score of the fitted dose curve at least 0.9, where 1 is the maximum; inconclusive = response in the unintended direction; inactive = score below 0.9.

This test can be described thus: ATG_XTT_Cytotoxicity: Cytotoxicity Assessment in the Attagene TRANS-FACTORIAL HepG2 Assay (AID 2283584). The procedure: ATG_XTT_Cytotoxicity is a cell-based, single-readout assay that uses HepG2, a human liver cell line, with measurements taken at 24 hours after chemical dosing in a 24-well plate.ATG_XTT_Cytotoxicity is one of one assay component(s) measured or calculated from the ATG_XTT_Cytotoxicity assay. It is designed to make measurements of cell number, a form of viability reporter, as detected with […] signals by XTT cytotoxicity assay technology.Data from the assay component ATG_XTT_Cytotoxicity was analyzed into 1 assay endpoint. This assay endpoint, ATG_XTT_Cytotoxicity, was analyzed in the positive analysis fitting direction relative to DMSO as the negative control and baseline of activity. Using a type of viability reporter, loss-of-signal activity can be used to understand changes in the viability. Furthermore, this assay endpoint can be referred to as a primary readout, because the performed assay has only produced 1 assay endpoint. To generalize the intended target to other relatable targets, this assay endpoint is annotated to the cell cycle intended target family, where the subfamily is cytotoxicity.
Human liver HepG2 cells are transiently transfected with multiple reporter transcription units (MRTUs) in 6-well plates using FuGene 6 reagent (Roche; 3 ml FuGene/1 mg DNA). The MRTU constructs are regulated by a cis-regulating element (promoter). […] A major difference between the CIS and TRANS system is that in CIS activities of endogenous TFs are measured, whereas the TRANS assay evaluates changes in activities of exogenous, chimeric NR-Gal4 proteins. […] At the end of 24 hour incubation, total RNA was isolated using TriZol reagent (Invitrogen). The isolated RNA is then reverse-transcribed using oligo(dT) primer and Mo-MLV reverse transcriptase (Invitrogen) with DNAse I (Ambion) treatment for 30 min. The one-tenth of the produced cDNA was amplified by PCR using Taq DNA polymerase (Invitrogen) and two reporter sequence-specific primers. The PCR products were fluorescently labeled by primer extension with 6-arboxyfluorescein (6-FAM) 5'-labeled reporter sequence-specific primer (2 min at 95 C, 20 s at 68 C and 10 min at 72 C) and these products were digested with 5U of HpaI (New England Biolabs) for 2h at 37 C. The fragments were purified using Qiaquick PCR columns (Qiagen), analyzed on an ABI 3130xL genetic analyzer (Applied Biosystems) with peak positions identified by using a set of X-rhodamine (ROX)-labeled MapMarker1000 molecular weight standards (BioVentures). The raw capillary electrophoresis data was processed using Attagraph software (Attagene).
For the compound `ClC1=C(Cl)[C@]2(Cl)[C@H]3[C@H]([C@@H]4C=C[C@H]3C4)[C@@]1(Cl)C2(Cl)Cl`, the call was inactive.
To `CN(C)c1ccc(C(=O)c2ccc(N(C)C)cc2)cc1` belongs “inactive”; to `Nc1ccc(Cc2ccc(N)cc2)cc1`, “inactive”; to `OCCOCCO`, “inactive”.
Consider `CC(C)(C)C(O)(CCc1ccc(Cl)cc1)Cn1cncn1` (stereo not given), for which the outcome was inactive.
Consider `COC(=O)c1ccccc1N`, for which the result was inactive.
To `ClCCOCCCl` belongs “inactive”; to `CN(C)C(=O)Nc1ccc(Cl)cc1`, “inactive”; to `CC(C)(C)OOC(C)(C)CCC(C)(C)OOC(C)(C)C`, “inactive”.
With `CN(C)c1ccccc1`, the compound was classed as inactive.
Regarding `Nc1cc(Cl)cc(C(=O)O)c1Cl`, the compound was classed as inactive.
To `CCCSC(=O)N(CCC)CCC` belongs “inactive”.
To `C[N+](C)(C)CC1CO1` (stereo not given) belongs “inactive”; to `Clc1ccc(C(c2ccc(Cl)cc2)C(Cl)Cl)cc1`, “inactive”; to `CC(C)COC(=O)c1ccccc1C(=O)OCC(C)C`, “inactive”.
To `C1=Cc2cccc3cccc1c23` belongs “inactive”; to `Cc1cc(N=Nc2ccccc2C)ccc1N`, “inactive”.
`Cc1ccc([N+](=O)[O-])cc1`: the compound was called inactive.
Regarding `CC(C)(OOC(C)(C)c1ccccc1)c1ccccc1`, the call was inactive.
Turning to `N#CC(Br)(Br)C(N)=O`, the call was inactive.
Consider `CCCCCCCCOC(=O)c1ccc(C(=O)OCCCCCCCC)c(C(=O)OCCCCCCCC)c1`, for which the result was inactive.
With `CCCCOC(=O)c1ccccc1C(=O)OCc1ccccc1` the entry was “inactive”; with `O=P(OCCCl)(OCCCl)OCCCl`, “inactive”; with `Clc1ccc(C(c2ccc(Cl)cc2)C(Cl)(Cl)Cl)cc1`, “inactive”.
To `CC(C)(C)OOC(=O)c1ccccc1` belongs “inactive”; to `COC(=O)Nc1nc2ccccc2[nH]1`, “inactive”; to `ClC1=C(Cl)C2(Cl)C3C(Cl)C=CC3C1(Cl)C2(Cl)Cl` (stereo not given), “inactive”.
To `Nc1ccc(Cl)cc1N` belongs “inactive”.
For the compound `[Cl-].[Cl-].[Hg+2]`, the compound was classed as inactive.
In the case of `Nc1ccc([N+](=O)[O-])cc1`, the compound was classed as inactive.
Consider `Cn1cc(-c2ccccc2)c(=O)c(-c2cccc(C(F)(F)F)c2)c1`, for which the compound was called inactive.
To `COc1cc(C=O)cc2c1[C@H](COC(N)=O)[C@]1(OC(C)=O)ON2C[C@H]2[C@@H]1N2C(C)=O` belongs “inactive”; to `CO[C@@H]1[C@H](OC(=O)NC(=O)CCl)CC[C@]2(CO2)[C@H]1[C@@]1(C)O[C@@H]1CC=C(C)C`, “inactive”; to `Nc1ccc(Oc2ccc(N)cc2)cc1`, “inactive”.
With `CCCCC(CC)COC(=O)c1ccc(C(=O)OCC(CC)CCCC)c(C(=O)OCC(CC)CCCC)c1` (stereo not given) the entry was “inactive”.
With `Clc1ccccc1Cl` the entry was “inactive”; with `[O-][Cl+]O`, “inactive”; with `c1ccc2c(c1)-c1cccc3cccc-2c13`, “inactive”.
On to `O=[N+]([O-])c1ccc(Oc2ccc(Cl)cc2Cl)cc1`, for which the compound was classed as inactive.
To `CC(C)N(Cc1ccccc1)C(=O)C(C)(C)C` belongs “inactive”.
